PubChem BioAssay (NCATS)
Inconclusive results are not listed. Active and inactive are the calls of the source. Unless noted, calls come from the whole dose curve; as a rule, active = well fitted inhibition curve with a large enough effect; inconclusive = small, poorly fitted or top-dose-only effect; inactive = no such curve, though single readings can be large or run the other way.

system: not listed separately; assay: S16 Schwann cell PMP22 intronic element beta-lactamase assay (AID 624044; calls by dose curve; note: nearly all actives have a fitted effect of over 15% in size;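 for ratio activity, negative = inhibition: 0% = DMSO and -100% = potassium clavulanate positive control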); details: S16 rat Schwann cells, PMP22 element beta-lactamase FRET, 24 h; ratio activity, negative = inhibition: at 38.3 µM (top of the series)
Method in brief: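 Rat S16 Schwann cells with beta-Lac driven by a PMP22 intronic element, compound-treated 24 h at 37 °C. LiveBLAzer FRET B/G read: 460 nm normalized to potassium clavulanate vs DMSO; 535 nm FRET as viability; concentration-effect curves classified.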
Potency is the fitted concentration of half-maximal effect.

**Q.** Which Potency does the source give for `NC(C(=O)O)[C@@H]1CC(Cl)=NO1` (stereo partly drawn) here?
**A.** Its Potency is 19.9 µM (active).

**Q.** With `COc1cc(-c2ccc(-[n+]3nc(-c4ccccc4)nn3-c3ccc([N+](=O)[O-])cc3)c(OC)c2)ccc1-[n+]1nc(-c2ccccc2)nn1-c1ccc([N+](=O)[O-])cc1` as the molecule, how does the Potency read?
**A.** Its Potency is 25.1 µM (active).

**Q.** Which Potency does the source give for `C[C@]12O[C@H](C[C@]1(O)CO)n1c3ccccc3c3c4c(c5c6ccccc6n2c5c31)CNC4=O` here?
**A.** The Potency was 7.07 µM (active).

**Q.** For `C[C@H](CCCC(C)(C)O)[C@H]1CC[C@H]2[C@@H]3CC=C4C[C@@H](O)CC[C@]4(C)[C@H]3CC[C@]12C`, which “ratio activity, negative = inhibition” value is on record?
**A.** The value was 1.58% (inactive).

**Q.** For `CC1(Cn2ccnn2)[C@H](C(=O)O)N2C(=O)C[C@H]2S1(=O)=O` (stereo partly drawn), which Potency is on record?
**A.** The Potency was 12.6 µM (active).

target: Tumor susceptibility gene 101 protein (Homo sapiens) (UniProt Q99816); assay: qHTS Assay for Iinhibitors of HIV-1 Budding by Blocking the Interaction of PTAP/TSG101: Hit Validation (AID 651600); details: PTAP peptide/TSG101 UEV interaction, biochemical assay; series mostly up to 57.5 µM; activity change, negative = inhibition: at the top concentration; note: nearly all actives have a fitted effect of over 70% in size; for activity change, negative = inhibition: % is set by controls: 0 for no effect and ±100 for the full control effect
Text: Stages of the HIV-1 replication cycle, specifically virus assembly and release, provide underexploited targets for the development of novel antiviral inhibitors. The late stages of HIV-1 replication are mediated by the Gag precursor protein, Pr55Gag. Expression of Pr55Gag is both necessary and sufficient for the production of virus-like particles from Gag-expressing cells. The Gag protein hijacks key host proteins involved in endocytic machinery of the host cell to promote endosomal processing and viral budding. The budding process requires a direct interaction between a […] (PTAP) motif in the p6 domain of Gag and the cellular endosomal sorting protein known as Tsg101. In this way, the Gag PTAP motif promotes the host cells to recruit viral particles to the plasma membrane where the new viral particles are released, effectively turning the host cells into viral factories. A fluorescence anisotropy assay has been developed to quantitatively measure the PTAP-Tsg101 interaction which can be used to screen for inhibitors of this interaction.
NIH Molecular Libraries Probe Production Network [MLPCN]
NIH Chemical Genomics Center [NCGC]
PI Name: Dr. Eric Freed, NCI
Two uL of the Tsg101 binding domain in buffer (10 mM HEPES pH 7.5; 0.15 M NaCl, 0.01% Tween 20; 3 mM EDTA;0.1 mM TCEP) was dispensed into Greiner black MB 1536-well plates (final concentration 10 uM). Then, 23 nL of compounds or DMSO were delivered to each well using a pin tool. Finally, 2 uL of a FITC-labeled peptide containing the PTAP motif (1) in the same buffer was dispensed (50 nM final concentration) and the binding was allowed to proceed for 20 min. at r.t. Fluorescent polarization was determined using FITC excitation and polarized emission filters on a Perkin Elmer Viewlux.
Keywords: Tsg101, PTAP, Gag, HIV, fluorescent polarization, MLSMR, MLPCN, NIH Roadmap, qHTS, NCGC

Tumor susceptibility gene 101 protein (Homo sapiens), sequence (Q99816 whole entry, looked up): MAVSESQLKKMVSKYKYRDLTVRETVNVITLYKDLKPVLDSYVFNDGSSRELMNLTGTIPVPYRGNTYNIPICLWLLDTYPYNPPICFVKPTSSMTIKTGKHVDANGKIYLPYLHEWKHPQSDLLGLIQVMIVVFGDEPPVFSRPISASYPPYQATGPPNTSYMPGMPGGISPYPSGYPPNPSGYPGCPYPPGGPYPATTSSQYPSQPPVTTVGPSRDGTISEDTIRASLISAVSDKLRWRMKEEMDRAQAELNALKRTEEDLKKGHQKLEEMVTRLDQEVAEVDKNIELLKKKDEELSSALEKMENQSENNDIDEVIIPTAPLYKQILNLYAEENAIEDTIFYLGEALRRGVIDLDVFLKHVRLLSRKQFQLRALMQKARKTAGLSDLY

**Q.** With `N#CCN1CCN(c2ccc(C(F)(F)F)cc2)CC1` as the molecule, how does the “activity change, negative = inhibition” value read?
**A.** Its value is 2.83% (inactive).

**Q.** Which Potency does the source give for `CCOC(=O)c1c(/N=C/c2c(O)n(-c3ccccc3F)c(=S)[nH]c2=O)sc2c1CCCC2` here?
**A.** Its Potency is 16.3 µM (active).

**Q.** For `Cc1cc(N2CCCC2)ccc1C=C(C#N)C#N`, which “activity change, negative = inhibition” value is on record?
**A.** The value was 4.33% (inactive).

**Q.** Which Potency does the source give for `COc1cccc2c1C(=O)c1c(O)c3c(c(O)c1C2=O)CC(O)(C(C)=NO)CC3OC1CC(N)C(O)C(C)O1` (stereo not drawn) here?
**A.** Its Potency is 10.3 µM (active).

**Q.** For `COc1ccc(N2C(=O)NC(=O)/C(=C\c3cn(C)c4ccccc34)C2=O)cc1`, which “activity change, negative = inhibition” value is on record?
**A.** Its value is -1.68% (inactive).

**Q.** With `CN1Cc2c(c(C#N)c(N)n(C)c2=S)CC1(C)C` as the molecule, how does the Potency read?
**A.** Its Potency is 32.6 µM (active).

**Q.** Which Potency does the source give for `Nc1ccc2c3c(cccc13)-c1ccccc1-2` here?
**A.** Its Potency is 9.19 µM (active).

**Q.** Which “activity change, negative = inhibition” value does the source give for `CC(C)C[C@H]1C(=O)N2CCC[C@H]2[C@]2(O)O[C@](NC(=O)[C@@H]3C=C4c5cccc6[nH]cc(c56)C[C@H]4N(C)C3)(C(C)C)C(=O)N12` here?
**A.** Its value is -7.73% (inactive).
